Bioassay records: PubChem, Broad Institute
MLL AF4-AF9 inh: inhibitors of AF4 peptide binding to AF9, primary screen, biochemical, AlphaScreen, biotin-AF4 peptide, FLAG-AF9, single point; inhibition, % at 10 µM; 0.47% of 350,000 active; AID 651704, 2012;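 active means every replicate reaching a set inhibition limit, whatever the replicate mean, cut at about 25% in these data; inconclusive means mean inhibition reaches that limit but some replicates miss it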;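 further: 0% = plate neutral control median and 100% = total signal loss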
RAD54 inh: inhibitors of human RAD54 branch migration, primary screen, biochemical, fluorescence, single point; AID 602329, 2012; inhibition, % at 10.4 µM; 0.14% of 360,000 active; DNA repair and recombination protein RAD54-like (Homo sapiens), Q92698; RAD54 Holliday junction branch migration, FAM/BHQ fluorescence;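 active means mean normalized replicate activity at least 40 and at least half of replicates scoring 40 or more; inconclusive means only one of the two criteria met; inactive means mean below 40 and under half of replicates reaching 40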;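 further: 0% = median of neutral control wells and 100% = median of positive control wells; inhibitors cause a drop in the FAM fluorescence signal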
RAD52 anneal inh: RAD52 DNA annealing inhibitors, primary screen, biochemical, FRET, single point, set 2; DNA repair protein RAD52 homolog (Homo sapiens), P43351; recombinant RAD52 DNA annealing, FRET fluorescence; inhibition, % at 18.7 µM; 0.46% of 360,000 active; AID 651710, 2012;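 active means every replicate showing at least 50% inhibition; inconclusive means mean inhibition at least 50% but not in every replicate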
DENV2 CPE: inhibitors of DENV2 cytopathic effect, primary screen, cell-based, plate reader, single concentration | DENV2-infected cells, cytopathic effect rescue | CPE inhibition, % at 9.99 µM | 1.7% of 350,000 active; in the data active means CPE inhibition above about 20%, passing the limit was not always enough; inconclusive means no clear call, values can overlap the other calls; tested in BHK-21 cells;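 further: 0% = median of neutral control wells and 100% = median of positive control wells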
GSIS activator: GLuc luminescence reporter in INS-1E cells, primary screen for activators of glucose-dependent secretion of insulin; activation, % at 16.6 µM; AID 743287, 2014; INS-1E GLuc reporter insulin secretion, 2-3 h; 0.61% of 370,000 active;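 active means lowest replicate activation of at least 40%, so every replicate reaches that level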;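 further: 0% = median of neutral control wells and 100% = median of IBMX positive control wells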
dFosB act-1: activators of delta FosB homodimer, primary screen, biochemical, fluorescence polarization, TAMRA-CDK5 oligo, single point; Protein FosB (Mus musculus), P13346; purified delta FosB; percent of positive-control signal above neutral wells; activation, % at 25 µM; 0.99% of 340,000 active; AID 493131, 2011;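 active means mean activation above about 17%, with every replicate also reaching it, limit read from the data, passing the limit was not always enough; inconclusive means only one of the two conditions met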
Target sequence (P13346 whole entry, looked up): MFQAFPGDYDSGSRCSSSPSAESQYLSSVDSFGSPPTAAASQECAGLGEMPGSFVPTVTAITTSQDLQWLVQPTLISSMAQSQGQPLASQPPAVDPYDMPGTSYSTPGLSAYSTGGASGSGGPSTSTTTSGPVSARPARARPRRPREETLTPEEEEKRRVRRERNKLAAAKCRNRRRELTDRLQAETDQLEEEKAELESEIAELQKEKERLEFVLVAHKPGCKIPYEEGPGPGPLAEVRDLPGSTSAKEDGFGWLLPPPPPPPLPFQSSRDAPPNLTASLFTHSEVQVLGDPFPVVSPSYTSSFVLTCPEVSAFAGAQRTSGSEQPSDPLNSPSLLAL
dFosB act-2: activators of mouse delta FosB DNA binding, confirmation, biochemical, fluorescence polarization, TAMRA-CDK5 oligo, cherry-picked samples; shares compounds with dFosB act-1; purified delta FosB; normalised: neutral wells 0, positive control 100; activation, % at 24.9 µM; 2,400 tested, under 10 active; AID 588690, 2011;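 active means highest replicate activation at or above 34% and every replicate reaching that threshold; inconclusive means meets only one of the two criteria; inactive means meets neither criterion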;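 further: higher polarization means more probe DNA bound by delta FosB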
The depositor's hits bear a star. Most compounds without a hit are left out; they make up all but 3.1% or so of the library.

CCc1ccc2nc(SCC(=O)Nc3ccccc3N3CCOCC3)c(C#N)cc2c1 was read as MLL AF4-AF9 inh 5.5, RAD52 anneal inh -15.5, DENV2 CPE -5.4, GSIS activator 15.0, dFosB act-1 24.3* and dFosB act-2 5.2.
CCOc1ccc(Br)cc1C(=O)Nc1ccc(C(=O)NCC(C)C)cc1 was read as GSIS activator 300.2, dFosB act-1 73.8* and dFosB act-2 2.4.
Cc1cccc(NC(=O)CN2C(=O)N/C(=C/c3ccc(C)s3)C2=O)c1 was read as GSIS activator -22.5, dFosB act-1 31.0* and dFosB act-2 -0.4.
For COc1ccc(/C=N/n2cnc3c([nH]c4ccc(C)cc43)c2=O)cc1CN1CCCC1 the results were MLL AF4-AF9 inh 2.6, RAD54 inh 6.5, RAD52 anneal inh -1.8, DENV2 CPE -7.7, GSIS activator 6.0, dFosB act-1 42.0* and dFosB act-2 1.8.
`CCOc1cccc2sc(N(CCCN(C)C)C(=O)c3ccc(S(=O)(=O)N(C)Cc4ccccc4)cc3)nc12` gave MLL AF4-AF9 inh 17.7, RAD54 inh 9.8, RAD52 anneal inh 41.8, DENV2 CPE -4.6, GSIS activator -58.5, dFosB act-1 24.1* and dFosB act-2 0.7.
For CCCc1cc(=O)oc2cc(OCC(=O)NCCc3c[nH]c4ccc(OC)cc34)ccc12 the results were MLL AF4-AF9 inh -0.2, RAD54 inh -30.6, RAD52 anneal inh -2.8, DENV2 CPE 11.7, GSIS activator 9.4, dFosB act-1 18.5* and dFosB act-2 1.6.
Screening O=C(Nc1ccc(F)cc1)N1CCCCN2[C@H](CO)[C@H](c3ccc(-c4ccccc4F)cc3)[C@@H]2C1 returned MLL AF4-AF9 inh -2.3, RAD54 inh -1.4, RAD52 anneal inh -19.7 and DENV2 CPE -1.4.
`COc1ccc(OC)c(NC(=O)c2cn(C)c(=O)c3cc(OC)c(OC)cc23)c1` gave RAD54 inh 16.8 and dFosB act-1 5.0.
`O=C(COc1ccc(Cl)cc1Cl)Nc1ccc(-c2ccc(N3CCOCC3)nn2)cc1` gave MLL AF4-AF9 inh 0.3, RAD54 inh -2.4, RAD52 anneal inh -12.9, GSIS activator 25.1, dFosB act-1 41.9* and dFosB act-2 -0.3.
Screening COc1ccc(CC(=O)NCCCCc2ccccc2)cc1OC returned MLL AF4-AF9 inh 5.1, RAD52 anneal inh -13.3, DENV2 CPE -1.8, GSIS activator -19.7 and dFosB act-1 7.9.
`N#C/C(=C\c1ccco1)C(=O)Nc1ccc(S(N)(=O)=O)cc1` gave MLL AF4-AF9 inh -1.1, RAD52 anneal inh -10.3, DENV2 CPE 6.4, GSIS activator 7.7 and dFosB act-1 3.8.
For Cc1ccc(NC(=O)Cn2c(=O)c3cccn3c3ccccc32)c(C)c1 the results were MLL AF4-AF9 inh 0.1, RAD54 inh 1.3, RAD52 anneal inh -15.0, DENV2 CPE inconclusive, GSIS activator 7.5, dFosB act-1 45.7* and dFosB act-2 6.4.
`C[C@@H]1CN([C@H](C)CO)C(=O)c2cc(-c3ccc(F)cc3)cnc2O[C@@H]1CN(C)C(=O)c1ccc(F)cc1` gave MLL AF4-AF9 inh -2.3, RAD54 inh 3.6, RAD52 anneal inh 7.5, DENV2 CPE 10.3 and GSIS activator 1.0.
`CCOC(=O)c1cnc(SCc2nc(N)nc(Nc3ccccc3)n2)nc1N` gave RAD54 inh 5.4, dFosB act-1 34.5* and dFosB act-2 -0.9.
Screening Cc1cc(C)nc(N/N=C/c2ccccc2Cl)n1 returned MLL AF4-AF9 inh -0.3, RAD54 inh 0.3, RAD52 anneal inh -8.6, DENV2 CPE 5.5 and GSIS activator 11.0.
`COc1ccc2sc3ccccc3c(=O)c2c1` gave RAD54 inh 15.7 and dFosB act-1 -16.8.
`C[C@@H]1CN([C@@H](C)CO)C(=O)Cc2cc(NS(C)(=O)=O)ccc2O[C@@H]1CN(C)C(=O)Nc1cccc2ccccc12` gave MLL AF4-AF9 inh -1.7, RAD54 inh 3.7, RAD52 anneal inh -14.1, DENV2 CPE -1.6 and GSIS activator 11.0.
For C=CCNC(=O)/C(=C/c1cn(-c2ccccc2)nc1-c1cccc([N+](=O)[O-])c1)NC(=O)c1ccccc1 the results were GSIS activator -9.1, dFosB act-1 19.4* and dFosB act-2 4.8.
Screening C[C@@H]1CN([C@@H](C)CO)C(=O)c2cc(NS(=O)(=O)c3ccc(Cl)cc3)ccc2O[C@@H](C)CCCCO[C@@H]1CN(C)C(=O)Cc1ccccc1 returned MLL AF4-AF9 inh -0.3, RAD54 inh 1.7, RAD52 anneal inh -10.0, DENV2 CPE 0.4 and GSIS activator -24.7.
Screening Cc1ccc(COc2ccsc2C(=O)NNC(N)=S)cc1 returned MLL AF4-AF9 inh 1.8, RAD52 anneal inh -17.7, DENV2 CPE -3.8, GSIS activator -8.6, dFosB act-1 28.5* and dFosB act-2 -0.3.
`COc1ccc(NC(=O)N(C)C[C@@H]2OCCCC[C@H](C)Oc3ccc(NC(=O)Nc4c(C)noc4C)cc3C(=O)N([C@H](C)CO)C[C@@H]2C)cc1` gave MLL AF4-AF9 inh -2.8, RAD54 inh 13.4, RAD52 anneal inh 3.4, DENV2 CPE 2.4 and GSIS activator -5.9.
O=C(C[C@H]1C/C=C\C[C@@H](Cc2ccc(F)cc2)C(=O)O[C@@H](c2ccccc2)CNC1=O)N[C@@H](CO)Cc1ccccc1 was read as MLL AF4-AF9 inh -0.5, RAD54 inh -6.1, RAD52 anneal inh 11.0, DENV2 CPE 9.3, dFosB act-1 48.9* and dFosB act-2 2.8.
Screening COc1cccc(C2c3c(oc4cc(C)c(C)cc4c3=O)C(=O)N2CCCN(C)C)c1 (stereo not drawn) returned RAD54 inh 17.9, dFosB act-1 38.3* and dFosB act-2 4.0.
Screening Cc1ccc(-c2nnc(SCCC(=O)N3CCOCC3)o2)cc1 returned MLL AF4-AF9 inh -4.1, RAD52 anneal inh 10.9, DENV2 CPE -1.9, GSIS activator -3.5 and dFosB act-1 -1.7.
